# Measured values published in PubChem BioAssay (NCATS).
# Records with an inconclusive call do not appear. Where a call stands in place of a potency, no number is given. Calls of active or inactive are those of the source. Calls come from the whole dose curve; as a rule, active = well fitted cell-killing curve with a large enough effect; inconclusive = small, poorly fitted or top-dose-only effect; inactive = flat fitted curve, though single readings scatter.
# Test: qHTS of pediatric cancer cell lines to identify multiple opportunities for drug repurposing: Confirmatory screen for BT-12 cells (AID 1347112);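 note: viability read after 48 h of compound exposure; nearly all actives have a fitted effect of over 55% in size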
# Conditions: BT-12 rhabdoid tumor cells, viability; series mostly up to 45.9 µM
# From the text: Drug repurposing or repositioning has been offered as a strategy for drug development in oncology programs. This approach has special potential for childhood cancers and other rare or orphan diseases, where the expected return on new drug development has been a disincentive to pharmaceuticals.
# In this project we exploit the poly-pharmacology of drugs to discover new indications via phenotypic screening of a panel of 19 well-characterized cell lines derived from solid tumors seen in children and adolescents. The goal is to identify approved drugs with previously unrecognized anticancer properties that has the potential to reveal new mechanisms and biological processes involved in carcinogenesis or drug resistance. We employed a titration-based paradigm (quantitative high-throughput screening or qHTS), where all compounds were tested at multiple concentrations for their effect on cell viability. Concentration-response curves (CRCs) were derived directly from the primary screen, and both potency and efficacy values were used to identify compounds with robust bioactivity profiles. We screened the NIH Chemical Genomics Center (NCGC) Pharmaceutical Collection (NPC) and Mechanism Interrogation Plate (MIPE) small molecule collections of approved and investigational compounds against these cell lines; and measured metabolically active cells after 48 hours of compound treatment as a proxy for cell viability.
# Assay Submitter: Nathalia J. Martinez, National Center for Advancing Translational Sciences, National Institutes of Health, Rockville, MD, USA; email: natalia.martinez@nih.gov
# [1] Shen, M et al. Quantitative high-throughput phenotypic screening of pediatric cancer cell lines identifies multiple opportunities for drug repurposing. Oncotarget 2017 Dec 19;9(4):4758-4772. PMID 29435139.
# The cells were obtained from University of North Carolina (UNC), Pediatric Preclinical Testing Program (PPT), and Coriell Institute (CI).
# qHTS cell viability assay:
# Cells were assayed in growth media at a density of 500-1,000 cells/well. Five microliters of cells were dispensed into 1,536-well, white, solid-bottom, TC-treated plates (Greiner Bio One) using a multidrop dispenser and incubated at 37 degrees C, 5% CO2, under a humidified atmosphere for 5 hours. Twenty-three nanoliters of compounds and controls (neutral control DMSO or positive control bortezomib at final concentration of 2.3 µM) were subsequently transferred by Kalypsys pintool. For primary screens, the MIPE collection was tested at 11-point dilutions (final concentrations range from 0.78 nM to 46 µM) and the NPC collection at 8-point dilutions (final concentrations range from 0.59 nM to 46 µM). Compounds tested in follow-up screens were assayed at 11-point dilutions. Cells were incubated for 48 hours, followed by addition of 3 µL of CellTiter-Glo (Promega). After a 15 min incubation at room temperature, samples were analyzed for luminescence intensity using a ViewLux High-throughput CCD imager equipped with clear filters.
# Potency is the fitted concentration of half-maximal effect.
row,SMILES,Potency
1,CS(=O)(=O)c1ccc([C@@H](O)[C@@H](CO)NC(=O)C(Cl)Cl)cc1,inactive
2,CN(C)c1ccc(C(=C2C=CC(=[N+](C)C)C=C2)c2ccc(N(C)C)cc2)cc1,2.33 µM (active)
3,COc1ccc(-c2ccc3cc(C(=O)O)ccc3c2)cc1C12CC3CC(CC(C3)C1)C2,inactive
4,CCOC(=O)[C@H](CCc1ccccc1)N[C@H]1CS[C@H](c2cccs2)CN(CC(=O)O)C1=O,inactive
5,Nc1nc(N)c2nc(CNc3ccc(C(=O)NC(CCC(=O)O)C(=O)O)cc3)cnc2n1 (stereo unspecified),0.928 µM (active)
6,CC(C)C[C@H](NC(=O)[C@H](CCc1ccccc1)NC(=O)CN1CCOCC1)C(=O)N[C@@H](Cc1ccccc1)C(=O)N[C@@H](CC(C)C)C(=O)[C@@]1(C)CO1,0.165 µM (active)
7,Nc1[nH]c(=O)ncc1F,inactive
8,COc1cc2c(Nc3ccc(Br)cc3F)ncnc2cc1OCC1CCN(C)CC1,inactive
9,CC(C)(C#N)c1cc(Cn2cncn2)cc(C(C)(C)C#N)c1,inactive
10,Nc1nc(N)nc(-c2cc(Cl)ccc2Cl)n1,inactive
11,CO[C@@]12[C@H](COC(N)=O)C3=C(C(=O)C(C)=C(N)C3=O)N1C[C@@H]1N[C@@H]12,16.5 µM (active)
12,CC(C)(C)C(=O)OCOP(=O)(COCCn1cnc2c(N)ncnc21)OCOC(=O)C(C)(C)C,16.5 µM (active)
13,CCOC(=O)c1ccc(C#Cc2ccc3c(c2)C(C)(C)CCS3)nc1,inactive
14,O=NN(CCCl)C(=O)NC1CCCCC1,inactive
15,COC(=O)Nc1nc2ccc(C(=O)c3ccccc3)cc2[nH]1,4.14 µM (active)
16,C[C@@H]1C[C@H]2[C@@H]3CCC4=CC(=O)C=C[C@]4(C)[C@@]3(Cl)[C@@H](O)C[C@]2(C)[C@@]1(OC(=O)c1ccco1)C(=O)CCl,5.85 µM (active)

row,SMILES,Potency
1,COc1cc([C@@H]2c3cc4c(cc3[C@H](O)[C@H]3COC(=O)[C@H]23)OCO4)cc(OC)c1OC,0.0522 µM (active)
2,CCCCOc1ccc(CC(=O)NO)cc1,inactive
3,CCC(=O)O[C@]1(C(=O)SCF)[C@H](C)C[C@H]2[C@@H]3C[C@H](F)C4=CC(=O)C=C[C@]4(C)[C@@]3(F)[C@@H](O)C[C@@]21C,inactive
4,CCC(=O)O[C@]1(C(=O)CCl)[C@@H](C)C[C@H]2[C@@H]3CCC4=CC(=O)C=C[C@]4(C)[C@@]3(F)[C@@H](O)C[C@@]21C,inactive
5,Cn1nnc2c(C(N)=O)ncn2c1=O,inactive
6,CC1CC2C3CCC4=CC(=O)C=C[C@]4(C)[C@@]3(F)[C@@H](O)C[C@]2(C)[C@@]1(O)C(=O)CO (stereo partly specified),inactive
7,COc1cc(NCc2ccc3nc(N)nc(N)c3c2C)cc(OC)c1OC,3.29 µM (active)
8,C[C@@H](CN1CC(=O)NC(=O)C1)N1CC(=O)NC(=O)C1,inactive
9,CC(C)NCC(O)c1ccc(NS(C)(=O)=O)cc1 (stereo unspecified),inactive
10,CNS(=O)(=O)CCc1ccc2[nH]cc(C3CCN(C)CC3)c2c1,inactive
11,S=P(N1CC1)(N1CC1)N1CC1,inactive
12,N=C(N)c1ccc(OCCCCCOc2ccc(C(=N)N)cc2)cc1,3.29 µM (active)
13,CNCC[C@H](Oc1cccc2ccccc12)c1cccs1,inactive
14,COc1ccc(C(=O)CC(=O)c2ccc(C(C)(C)C)cc2)cc1,inactive
15,CNNCc1ccc(C(=O)NC(C)C)cc1,inactive
